Laboratory results as given in PubChem BioAssay.
Activity calls are given as the source filed them.

How the values were obtained:
[1] = compound effects on lung adenocarcinoma cell viability – A549, calcein-AM fluorescence, 48 h, basal, profiling panel (AID 1162); conditions: higher = more signal
[2] = compound effects on differentiated 3T3-L1 adipocyte viability – cell-based, 3T3-L1 adipocytes, calcein-AM fluorescence, 48 h, basal, profiling panel (AID 1163); conditions: 3T3-L1 adipocytes viability, higher = more signal
[3] = compound effects on hepatocellular carcinoma cell viability – HepG2, calcein-AM fluorescence, 48 h, basal, profiling panel (AID 1164); conditions: higher = more signal
[4] = compound effects on multiple myeloma cell viability – MM1S, calcein-AM fluorescence, 48 h, basal, profiling panel (AID 1165); conditions: higher = more signal
[5] = calcein-AM signal in unstimulated myeloma cells – cell-based, calcein-AM fluorescence, 48 h, PK04 Diversity Set, profiling panel (AID 1166); conditions: RPMI8226 myeloma viability, higher = more signal;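 further: cells grown under basal conditions without added stimulus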
[6] = JC-1 mitochondrial signal, unstimulated HepG2 cells – cell-based, JC-1 fluorescence, 24 h, 100 nL compound, profiling panel (AID 1167); conditions: HepG2 mitochondrial potential, higher = more signal
[7] = JC-1 mitochondrial signal, unstimulated adipocytes – cell-based, JC-1 fluorescence, 3T3-L1 adipocytes, 24 h, 100 nL compound, profiling panel (AID 1168); conditions: JC-1 mitochondrial fluorescence, higher = more signal, called active from +8 up or from −8 down
[8] = JC-1 mitochondrial signal, unstimulated myeloma cells – cell-based, JC-1 fluorescence, RPMI8226, 24 h, 100 nL compound, profiling panel (AID 1169); conditions: JC-1 mitochondrial potential fluorescence, higher = more signal
[9] = JC-1 mitochondrial signal, unstimulated MM1S myeloma – cell-based, JC-1 fluorescence, 24 h, 100 nL compound, profiling panel (AID 1170); conditions: MM1S mitochondrial potential, higher = more signal
[10] = resazurin metabolic signal in A549 cells – cell-based, resazurin fluorescence, 24 h, PK04 Diversity Set, profiling panel (AID 1171); conditions: A549 viability, higher = more signal, called active from +8 up or from −8 down
Further: test concentration not given here.

Row | SMILES | z-score [1] | z-score [2] | z-score [3] | z-score [4] | z-score [5] | z-score [6] | z-score [7] | z-score [8] | z-score [9] | z-score [10]
1 | C[N+](C)(C)CCCC[C@@H]1NC(=O)[C@H]2C[C@@H](C(=O)NCCCCCN)[C@@H](c3ccc(O)cc3)N2C1=O | 2.02 | 0.727 | -0.224 | -1.68 | -0.145 | 1.66 | -0.359 (inactive) | 0.144 | -0.292 | 0.78 (inactive)
2 | O=C1O[C@H](c2ccccc2)[C@H](c2ccccc2)N2[C@H]1[C@@H](C(=O)Nc1nc3ccccc3s1)[C@]1(C(=O)Nc3ccccc31)[C@H]2c1ccccc1OCCO | -1.59 | 0.842 | -1.97 | -1.61 | -3.67 | -2.27 | 4.1 (inactive) | -1.16 | -1.37 | -2.35 (inactive)
3 | C[C@]1(C(=O)O)c2ccccc2C(=O)N(Cc2cc(C(F)(F)F)cc(C(F)(F)F)c2)[C@H]1c1ccc(CO)cc1 | -0.557 | 0.261 | -0.164 | -0.103 | -0.329 | -0.244 | -0.107 (inactive) | -0.117 | -0.468 | 0.449 (inactive)
4 | CCCCC(=C=CC[C@@H](O)c1ccc(OCCO)cc1)CCO | 1.39 | -0.0802 | 0.016 | -0.64 | 0.796 | 0.0677 | -0.214 (inactive) | -0.0377 | 1.03 | 1.46 (inactive)
5 | CC[C@@H](O[Si](C#C[Si](C(C)C)(C(C)C)C(C)C)(C(C)C)C(C)C)c1cn([C@H](CO)Cc2ccccc2)nn1 | -0.28 | -1.04 | 0.928 | 0.297 | 0.944 | 0.74 | -0.123 (inactive) | -0.0761 | -0.757 | 0.194 (inactive)
6 | CC(CO)N1C(=O)[C@@H]2[C@H]3C(=O)OCC=C[C@H]3OC23C=CCN(c2ccc4ccccc4c2)C(=O)[C@@H]13 (stereo not given in full) | 0.0456 | 0.0291 | -0.432 | -0.496 | -0.149 | -0.626 | -0.654 (inactive) | 0.109 | 0.563 | 0.873 (inactive)
7 | Cc1ccc(S[C@]2(C(=O)NCc3ccccc3)CC(=O)N(Cc3ccccc3Cl)[C@@H]2c2ccc(CO)cc2)cc1 | -0.643 | 0.9 | 0.191 | 0.0218 | -1.25 | 0.0273 | -0.537 (inactive) | -0.517 | 0.666 | 0.0338 (inactive)
8 | CCCCC=C[C@@H](NC(=O)C(C)(C)C)c1ccccc1 | -2.66 | -0.688 | -5.19 | -3.26 | -4.72 | -4.78 | -0.576 (inactive) | -0.895 | -2.82 | -0.938 (inactive)
